Reference: PubChem BioAssay (EPA / NIEHS)
Calls of active or inactive are those of the source. How the source made its calls: active means hit-call score of the fitted dose curve at least 0.9, where 1 is the maximum; inactive means score below 0.9.

Each compound was assayed on CYP2C9 (gene 1559) (assay: LTEA_HepaRG_CYP2C9: Life Technologies and Expression Analysis (LTEA) Assay for CYP2C9 using HepaRG (AID 2283484)). Conditions: mRNA level, 48 h; actives raise or lower the signal.
Outline: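 Eight-point concentration-response (highest 100 uM, half-log dilutions) in HepaRG cells for 48 h; CYP2C9 expression by qRT-PCR normalized to ACTB, GAPDH, POLR2A. Bidirectional fit, DMSO baseline.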

| SMILES | outcome | AC50 |
| --- | --- | --- |
| CCCc1cc(=O)[nH]c(=S)[nH]1 | inactive |  |
| CNCc1cc(F)ccc1Oc1ccc(Cl)c(Cl)c1 |  | 92.6 µM (active) |
| Cc1cc(NC(=O)C(=O)O)cc(C)c1Oc1ccc(O)c2c1CCC2 | inactive |  |
| NS(=O)(=O)c1cc2c(cc1Cl)NCNS2(=O)=O | inactive |  |
| CCCCCCCCCCCCCCCC | inactive |  |
| Cc1oc(-c2ccccc2)nc1CCOc1cccc2c1ccn2CCC(=O)O |  | 77.9 µM (active) |
| Oc1ccc2c(c1)OC[C@@H](N1CCC(O)(c3ccc(F)cc3)CC1)[C@H]2O | inactive |  |
| CCCCCCCCCCC | inactive |  |
| Cc1cccc(C)c1O | inactive |  |
| CCOC(=O)CCC(=O)OCC | inactive |  |
| NCCO | inactive |  |
| Cc1ccccc1Cl | inactive |  |
| CCCCCC(=O)O | inactive |  |
| C1CCC(SSC2CCCCC2)CC1 | inactive |  |

Each compound was assayed on CYP2E1 (gene 1571) (assay: LTEA_HepaRG_CYP2E1: Life Technologies and Expression Analysis (LTEA) Assay for CYP2E1 using HepaRG (AID 2283485)). Conditions: mRNA level, 48 h; actives raise or lower the signal.
Outline: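 CYP2E1 transcript measured by Fluidigm qRT-PCR against three housekeeping genes in human HepaRG cells treated 48 h (top 100 uM, half-log steps, 0.5% DMSO vehicle). Gain or loss fitted relative to DMSO baseline.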

| SMILES | outcome | AC50 |
| --- | --- | --- |
| Cc1cccc([N+](=O)[O-])c1C | inactive |  |
| CCCc1cc(=O)[nH]c(=S)[nH]1 | inactive |  |
| O=c1[nH]cc(F)c(=O)[nH]1 |  | 51 µM (active) |
| CC1=C(/C=C/C(C)=C/C=C/C(C)=C/CO)C(C)(C)CCC1 |  | 52.2 µM (active) |
| Cc1ccc(C)c(O)c1C | inactive |  |
| CNCc1cc(F)ccc1Oc1ccc(Cl)c(Cl)c1 |  | 73.8 µM (active) |
| Cc1cc(NC(=O)C(=O)O)cc(C)c1Oc1ccc(O)c2c1CCC2 |  | 1.2 µM (active) |
| Clc1cc(Cl)c(Cl)cc1Cl | inactive |  |
| FC(F)(F)C(F)(F)C(F)(F)C(F)(F)C(F)(F)C(F)(F)CCI | inactive |  |
| COc1cc(C=O)ccc1O | inactive |  |
| Oc1ccc2ccccc2c1N=Nc1ccccc1 |  | 21.5 µM (active) |
| NS(=O)(=O)c1cc2c(cc1Cl)NCNS2(=O)=O | inactive |  |
| Cc1ccc2ncccc2c1 | inactive |  |
| CCCCCCCCCCCCCCCC | inactive |  |
| Cc1oc(-c2ccccc2)nc1CCOc1cccc2c1ccn2CCC(=O)O |  | 62.6 µM (active) |
| Cc1c(C(=O)O)c(O)cc2c1C(=O)c1c(O)c([C@@H]3O[C@H](CO)[C@@H](O)[C@H](O)[C@H]3O)c(O)c(O)c1C2=O | inactive |  |
| CCCCc1ccc2c(n1)[C@@H](c1ccc(OC)cc1C[C@H](C)C(=O)O)[C@H](C(=O)O)[C@H]2c1ccc2c(c1)OCO2 | inactive |  |
| Oc1ccc2c(c1)OC[C@@H](N1CCC(O)(c3ccc(F)cc3)CC1)[C@H]2O | inactive |  |
| CCCCCCCCCCC | inactive |  |
| Cc1cccc(C)c1O | inactive |  |
| CCOC(=O)CCC(=O)OCC | inactive |  |
| C=CCOC(=O)c1ccccc1C(=O)OCC=C | inactive |  |
| Cc1ccc(C)c(C)c1 | inactive |  |
| NCCO | inactive |  |
| c1cc(-c2ccncc2)ccn1 | inactive |  |
| Cc1ccccc1Cl | inactive |  |
| CCCCCCCCCCCCCCCCCC(=O)O | inactive |  |
| CCCCCC(=O)O | inactive |  |
| C1CCC(SSC2CCCCC2)CC1 | inactive |  |

Each compound was assayed on CYP4A11 (gene 1579) (assay: LTEA_HepaRG_CYP4A11: Life Technologies and Expression Analysis (LTEA) Assay for CYP4A11 using HepaRG (AID 2283486)). Conditions: mRNA level, 48 h; actives raise or lower the signal.
Outline: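 Readout is CYP4A11 transcript level by qRT-PCR, normalized to three housekeeping genes and fitted bidirectionally against 0.5% DMSO. Human HepaRG cells were treated 48 h, in duplicate, with an 8-point half-log series topping at 100 uM.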

| SMILES | outcome | AC50 |
| --- | --- | --- |
| Cc1cccc([N+](=O)[O-])c1C | inactive |  |
| CCCc1cc(=O)[nH]c(=S)[nH]1 | inactive |  |
| O=c1[nH]cc(F)c(=O)[nH]1 |  | 51 µM (active) |
| CC1=C(/C=C/C(C)=C/C=C/C(C)=C/CO)C(C)(C)CCC1 |  | 15.5 µM (active) |
| Cc1ccc(C)c(O)c1C | inactive |  |
| CNCc1cc(F)ccc1Oc1ccc(Cl)c(Cl)c1 |  | 75.5 µM (active) |
| Cc1cc(NC(=O)C(=O)O)cc(C)c1Oc1ccc(O)c2c1CCC2 |  | 0.00589 µM (active) |
| Clc1cc(Cl)c(Cl)cc1Cl | inactive |  |
| FC(F)(F)C(F)(F)C(F)(F)C(F)(F)C(F)(F)C(F)(F)CCI | inactive |  |
| COc1cc(C=O)ccc1O | inactive |  |
| Oc1ccc2ccccc2c1N=Nc1ccccc1 |  | 27.1 µM (active) |
| NS(=O)(=O)c1cc2c(cc1Cl)NCNS2(=O)=O | inactive |  |
| Cc1ccc2ncccc2c1 | inactive |  |
| CCCCCCCCCCCCCCCC | inactive |  |
| Cc1oc(-c2ccccc2)nc1CCOc1cccc2c1ccn2CCC(=O)O |  | 85.9 µM (active) |
| Cc1c(C(=O)O)c(O)cc2c1C(=O)c1c(O)c([C@@H]3O[C@H](CO)[C@@H](O)[C@H](O)[C@H]3O)c(O)c(O)c1C2=O | inactive |  |
| CCCCc1ccc2c(n1)[C@@H](c1ccc(OC)cc1C[C@H](C)C(=O)O)[C@H](C(=O)O)[C@H]2c1ccc2c(c1)OCO2 | inactive |  |
| Oc1ccc2c(c1)OC[C@@H](N1CCC(O)(c3ccc(F)cc3)CC1)[C@H]2O | inactive |  |
| CCCCCCCCCCC | inactive |  |
| Cc1cccc(C)c1O | inactive |  |
| CCOC(=O)CCC(=O)OCC | inactive |  |
| C=CCOC(=O)c1ccccc1C(=O)OCC=C | inactive |  |
| Cc1ccc(C)c(C)c1 | inactive |  |
| NCCO | inactive |  |
| c1cc(-c2ccncc2)ccn1 | inactive |  |
| Cc1ccccc1Cl | inactive |  |
| CCCCCCCCCCCCCCCCCC(=O)O | inactive |  |
| CCCCCC(=O)O | inactive |  |
| C1CCC(SSC2CCCCC2)CC1 | inactive |  |

These compounds were tested on Cytochrome P450 3A4 (Homo sapiens) (UniProt P08684) (assay: LTEA_HepaRG_CYP3A4: Life Technologies and Expression Analysis (LTEA) Assay for CYP3A4 using HepaRG (AID 2283487)). Conditions: mRNA level, 48 h; actives raise or lower the signal.
Outline: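 In a human hepatic line (HepaRG), duplicate wells were treated 48 h with up to 100 uM chemical in half-log dilutions. Endpoint: CYP3A4 mRNA induction or loss relative to 0.5% DMSO vehicle, by qRT-PCR.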

Sequence of Cytochrome P450 3A4 (Homo sapiens) (P08684 whole entry, looked up): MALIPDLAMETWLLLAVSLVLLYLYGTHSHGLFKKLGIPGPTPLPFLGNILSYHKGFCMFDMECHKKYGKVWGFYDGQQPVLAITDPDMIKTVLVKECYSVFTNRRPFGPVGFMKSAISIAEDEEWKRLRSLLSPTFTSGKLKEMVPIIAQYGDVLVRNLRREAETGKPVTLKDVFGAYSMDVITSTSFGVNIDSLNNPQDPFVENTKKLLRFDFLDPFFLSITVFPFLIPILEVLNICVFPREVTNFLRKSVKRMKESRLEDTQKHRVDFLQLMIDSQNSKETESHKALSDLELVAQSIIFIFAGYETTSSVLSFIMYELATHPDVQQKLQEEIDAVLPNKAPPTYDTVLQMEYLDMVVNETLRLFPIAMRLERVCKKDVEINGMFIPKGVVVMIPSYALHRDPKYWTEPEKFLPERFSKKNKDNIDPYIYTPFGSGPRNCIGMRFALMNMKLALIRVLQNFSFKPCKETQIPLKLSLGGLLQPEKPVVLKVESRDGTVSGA

| SMILES | outcome | AC50 |
| --- | --- | --- |
| Cc1cccc([N+](=O)[O-])c1C | inactive |  |
| CCCc1cc(=O)[nH]c(=S)[nH]1 | inactive |  |
| O=c1[nH]cc(F)c(=O)[nH]1 | inactive |  |
| CC1=C(/C=C/C(C)=C/C=C/C(C)=C/CO)C(C)(C)CCC1 |  | 23.6 µM (active) |
| Cc1ccc(C)c(O)c1C | inactive |  |
| Cc1cc(NC(=O)C(=O)O)cc(C)c1Oc1ccc(O)c2c1CCC2 |  | 13.8 µM (active) |
| Clc1cc(Cl)c(Cl)cc1Cl | inactive |  |
| FC(F)(F)C(F)(F)C(F)(F)C(F)(F)C(F)(F)C(F)(F)CCI | inactive |  |
| COc1cc(C=O)ccc1O | inactive |  |
| Oc1ccc2ccccc2c1N=Nc1ccccc1 |  | 1.81 µM (active) |
| NS(=O)(=O)c1cc2c(cc1Cl)NCNS2(=O)=O | inactive |  |
| Cc1ccc2ncccc2c1 | inactive |  |
| CCCCCCCCCCCCCCCC | inactive |  |
| Cc1oc(-c2ccccc2)nc1CCOc1cccc2c1ccn2CCC(=O)O |  | 80.1 µM (active) |
| Cc1c(C(=O)O)c(O)cc2c1C(=O)c1c(O)c([C@@H]3O[C@H](CO)[C@@H](O)[C@H](O)[C@H]3O)c(O)c(O)c1C2=O | inactive |  |
| CCCCc1ccc2c(n1)[C@@H](c1ccc(OC)cc1C[C@H](C)C(=O)O)[C@H](C(=O)O)[C@H]2c1ccc2c(c1)OCO2 | inactive |  |
| Oc1ccc2c(c1)OC[C@@H](N1CCC(O)(c3ccc(F)cc3)CC1)[C@H]2O | inactive |  |
| CCCCCCCCCCC | inactive |  |
| Cc1cccc(C)c1O | inactive |  |
| CCOC(=O)CCC(=O)OCC | inactive |  |
| C=CCOC(=O)c1ccccc1C(=O)OCC=C | inactive |  |
| Cc1ccc(C)c(C)c1 | inactive |  |
| NCCO | inactive |  |
| c1cc(-c2ccncc2)ccn1 | inactive |  |
| Cc1ccccc1Cl | inactive |  |
| CCCCCCCCCCCCCCCCCC(=O)O | inactive |  |
| CCCCCC(=O)O | inactive |  |
| C1CCC(SSC2CCCCC2)CC1 | inactive |  |
